This passage reports log2 fold change results from the supplement of paper PMC10849652.

Assay in all cases: log2 fold change, soluble protein after heating vs DMSO (PISA); higher = thermal stabilisation; K562 lysate, 10 uM; active = over 0.2 and 3.5 SD of the protein, either way, in both replicates (recomputed)
Compound in assay [1]: NCC(=O)Nc1ccc(-n2nc(C(F)(F)F)cc2-c2ccc3c(ccc4ccccc43)c2)cc1
The method, boiled down: (§1)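 Pellets of K562 cells were dounce-homogenised in PBS pH 7.4 with 1 mM MgCl2, and the crude extract was held at 1 mg/mL protein for a 30 min treatment with 10 μM compound. Aliquots were heated for 3 min over 48°C-58°C and pooled before NP-40 was added to 0.5% at 4°C. The supernatant from 21,000xg for 90 min was quantified by TMTpro 16plex LC-MS/MS with channel sums equalised. Values are reported from duplicates as log-two fold change in thermal stability relative to solvent controls.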

Compound in the next assay: O=C(CCCCCCC(=O)Nc1ccccc1)NO [vorinostat]
The method, boiled down: as §1

Compound in another assay: O=C(O)c1ccc2c(c1)nc(Nc1cccc(Cl)c1)c1ccncc12 [silmitasertib]
The method, boiled down: as §1

Compound in assay [2]: O=C1NC(=O)C(c2cnc3ccccn23)=C1c1cn2c3c(cc(F)cc13)CN(C(=O)N1CCCCC1)CC2
The method, boiled down: as §1

Compound in the next assay: c1cn2cc(-c3ccc4cn[nH]c4c3)nc(Nc3ccc(N4CCOCC4)cc3)c2n1 [entospletinib]
The method, boiled down: as §1

Targets with a hit are over-represented here; the source holds about 8,800 in all. About 0.5% of all pairs of compound and target were hits. Values without a mark were called inactive.

Sequence of UniProt Q96A65 (Q96A65 whole entry, looked up): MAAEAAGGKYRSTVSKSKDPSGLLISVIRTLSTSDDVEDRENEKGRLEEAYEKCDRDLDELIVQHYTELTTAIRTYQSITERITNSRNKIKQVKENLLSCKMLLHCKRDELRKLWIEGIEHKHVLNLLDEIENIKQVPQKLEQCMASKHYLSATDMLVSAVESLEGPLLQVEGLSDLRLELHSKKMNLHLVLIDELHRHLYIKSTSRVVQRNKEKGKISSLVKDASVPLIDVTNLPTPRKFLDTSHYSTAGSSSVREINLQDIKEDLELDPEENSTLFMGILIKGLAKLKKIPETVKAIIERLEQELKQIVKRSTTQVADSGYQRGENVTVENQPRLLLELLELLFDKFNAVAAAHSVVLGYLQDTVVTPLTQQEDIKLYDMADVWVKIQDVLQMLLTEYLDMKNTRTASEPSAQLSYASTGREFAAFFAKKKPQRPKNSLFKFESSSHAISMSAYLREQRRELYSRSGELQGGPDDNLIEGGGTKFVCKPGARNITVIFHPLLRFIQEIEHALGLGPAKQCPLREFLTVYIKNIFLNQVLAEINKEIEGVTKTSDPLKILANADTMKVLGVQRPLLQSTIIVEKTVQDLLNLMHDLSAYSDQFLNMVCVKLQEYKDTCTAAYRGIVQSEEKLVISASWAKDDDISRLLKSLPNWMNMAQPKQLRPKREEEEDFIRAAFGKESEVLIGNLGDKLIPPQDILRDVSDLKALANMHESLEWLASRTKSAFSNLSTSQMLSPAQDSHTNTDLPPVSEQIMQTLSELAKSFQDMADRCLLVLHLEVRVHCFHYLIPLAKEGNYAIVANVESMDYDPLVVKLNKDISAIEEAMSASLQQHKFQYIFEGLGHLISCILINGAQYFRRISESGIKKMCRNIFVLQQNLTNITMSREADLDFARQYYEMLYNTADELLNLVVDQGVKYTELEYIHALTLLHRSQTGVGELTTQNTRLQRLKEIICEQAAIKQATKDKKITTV
Sequence of UniProt A6NHQ2 (A6NHQ2 whole entry, looked up): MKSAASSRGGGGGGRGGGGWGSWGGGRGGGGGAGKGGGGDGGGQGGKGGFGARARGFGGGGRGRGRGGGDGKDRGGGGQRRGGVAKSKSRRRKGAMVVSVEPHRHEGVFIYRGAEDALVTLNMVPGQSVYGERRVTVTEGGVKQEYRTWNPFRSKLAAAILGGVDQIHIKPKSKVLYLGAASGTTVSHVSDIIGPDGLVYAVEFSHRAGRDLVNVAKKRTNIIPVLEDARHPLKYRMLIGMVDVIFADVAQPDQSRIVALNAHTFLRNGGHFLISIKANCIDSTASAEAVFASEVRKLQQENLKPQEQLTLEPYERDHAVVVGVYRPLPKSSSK
Sequence of UniProt Q9UJ14 (Q9UJ14 whole entry, looked up): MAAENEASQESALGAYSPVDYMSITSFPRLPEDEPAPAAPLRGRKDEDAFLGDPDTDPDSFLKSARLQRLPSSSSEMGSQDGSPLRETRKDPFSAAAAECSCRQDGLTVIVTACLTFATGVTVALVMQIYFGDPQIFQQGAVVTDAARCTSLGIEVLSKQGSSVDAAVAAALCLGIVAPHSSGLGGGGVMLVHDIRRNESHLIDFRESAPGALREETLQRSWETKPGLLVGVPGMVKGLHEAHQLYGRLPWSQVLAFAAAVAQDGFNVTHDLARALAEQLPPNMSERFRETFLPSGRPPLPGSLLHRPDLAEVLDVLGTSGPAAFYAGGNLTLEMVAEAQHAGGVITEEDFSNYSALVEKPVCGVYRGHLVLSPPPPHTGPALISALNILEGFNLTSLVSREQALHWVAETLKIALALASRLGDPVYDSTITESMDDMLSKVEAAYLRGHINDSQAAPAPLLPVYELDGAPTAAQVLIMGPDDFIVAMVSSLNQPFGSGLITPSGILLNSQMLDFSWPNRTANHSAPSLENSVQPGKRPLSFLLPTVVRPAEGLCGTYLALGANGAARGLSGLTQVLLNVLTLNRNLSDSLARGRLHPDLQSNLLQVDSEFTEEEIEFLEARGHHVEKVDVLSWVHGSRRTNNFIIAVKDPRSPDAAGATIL
Sequence of UniProt Q9Y613 (Q9Y613 whole entry, looked up): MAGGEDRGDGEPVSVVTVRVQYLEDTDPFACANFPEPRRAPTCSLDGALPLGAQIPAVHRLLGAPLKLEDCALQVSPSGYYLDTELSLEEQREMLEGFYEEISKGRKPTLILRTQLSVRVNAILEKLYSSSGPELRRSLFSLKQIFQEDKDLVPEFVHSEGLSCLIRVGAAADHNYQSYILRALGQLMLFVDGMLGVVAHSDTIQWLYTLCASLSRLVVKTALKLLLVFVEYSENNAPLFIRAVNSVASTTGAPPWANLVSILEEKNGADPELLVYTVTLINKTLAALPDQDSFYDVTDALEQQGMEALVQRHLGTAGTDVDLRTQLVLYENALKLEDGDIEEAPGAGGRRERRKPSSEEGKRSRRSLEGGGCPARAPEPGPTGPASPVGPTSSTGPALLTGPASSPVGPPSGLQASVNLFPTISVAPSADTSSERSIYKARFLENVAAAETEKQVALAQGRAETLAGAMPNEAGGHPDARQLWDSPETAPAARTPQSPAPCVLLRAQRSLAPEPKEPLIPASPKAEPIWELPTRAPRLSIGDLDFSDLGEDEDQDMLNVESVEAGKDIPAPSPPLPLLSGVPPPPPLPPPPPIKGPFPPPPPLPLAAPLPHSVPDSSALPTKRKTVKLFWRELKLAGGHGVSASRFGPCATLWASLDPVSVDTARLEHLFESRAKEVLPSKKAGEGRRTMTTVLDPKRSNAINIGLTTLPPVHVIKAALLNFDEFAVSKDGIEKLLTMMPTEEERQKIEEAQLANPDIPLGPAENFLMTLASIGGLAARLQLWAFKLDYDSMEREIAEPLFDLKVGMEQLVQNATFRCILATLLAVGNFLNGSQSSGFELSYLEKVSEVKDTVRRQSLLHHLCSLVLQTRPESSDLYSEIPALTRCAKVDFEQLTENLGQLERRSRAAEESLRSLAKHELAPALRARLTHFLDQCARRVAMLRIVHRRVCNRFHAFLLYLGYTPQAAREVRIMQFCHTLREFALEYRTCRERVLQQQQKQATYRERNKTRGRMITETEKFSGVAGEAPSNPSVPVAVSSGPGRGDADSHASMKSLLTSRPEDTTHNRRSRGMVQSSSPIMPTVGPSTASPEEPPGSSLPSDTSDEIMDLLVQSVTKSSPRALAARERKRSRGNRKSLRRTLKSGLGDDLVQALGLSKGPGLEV
Sequence of UniProt Q96G46 (Q96G46 whole entry, looked up): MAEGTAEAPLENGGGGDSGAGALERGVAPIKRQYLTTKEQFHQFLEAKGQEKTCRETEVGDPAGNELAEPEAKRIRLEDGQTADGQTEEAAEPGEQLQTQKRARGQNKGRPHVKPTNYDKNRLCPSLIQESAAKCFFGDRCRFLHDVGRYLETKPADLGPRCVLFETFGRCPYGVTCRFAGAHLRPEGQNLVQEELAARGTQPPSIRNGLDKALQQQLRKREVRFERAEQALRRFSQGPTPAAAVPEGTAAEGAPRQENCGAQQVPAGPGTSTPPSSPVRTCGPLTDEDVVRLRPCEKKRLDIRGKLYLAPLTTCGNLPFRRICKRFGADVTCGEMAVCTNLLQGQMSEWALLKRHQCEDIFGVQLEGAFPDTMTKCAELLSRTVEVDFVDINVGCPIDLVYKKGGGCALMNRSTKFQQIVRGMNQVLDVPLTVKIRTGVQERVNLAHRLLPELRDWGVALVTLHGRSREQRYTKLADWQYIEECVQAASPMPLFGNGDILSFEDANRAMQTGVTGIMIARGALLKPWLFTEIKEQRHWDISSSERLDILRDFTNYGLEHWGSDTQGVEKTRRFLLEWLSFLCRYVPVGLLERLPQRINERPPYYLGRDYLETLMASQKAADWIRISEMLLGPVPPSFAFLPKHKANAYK
Sequence of UniProt Q96EK7 (Q96EK7 whole entry, looked up): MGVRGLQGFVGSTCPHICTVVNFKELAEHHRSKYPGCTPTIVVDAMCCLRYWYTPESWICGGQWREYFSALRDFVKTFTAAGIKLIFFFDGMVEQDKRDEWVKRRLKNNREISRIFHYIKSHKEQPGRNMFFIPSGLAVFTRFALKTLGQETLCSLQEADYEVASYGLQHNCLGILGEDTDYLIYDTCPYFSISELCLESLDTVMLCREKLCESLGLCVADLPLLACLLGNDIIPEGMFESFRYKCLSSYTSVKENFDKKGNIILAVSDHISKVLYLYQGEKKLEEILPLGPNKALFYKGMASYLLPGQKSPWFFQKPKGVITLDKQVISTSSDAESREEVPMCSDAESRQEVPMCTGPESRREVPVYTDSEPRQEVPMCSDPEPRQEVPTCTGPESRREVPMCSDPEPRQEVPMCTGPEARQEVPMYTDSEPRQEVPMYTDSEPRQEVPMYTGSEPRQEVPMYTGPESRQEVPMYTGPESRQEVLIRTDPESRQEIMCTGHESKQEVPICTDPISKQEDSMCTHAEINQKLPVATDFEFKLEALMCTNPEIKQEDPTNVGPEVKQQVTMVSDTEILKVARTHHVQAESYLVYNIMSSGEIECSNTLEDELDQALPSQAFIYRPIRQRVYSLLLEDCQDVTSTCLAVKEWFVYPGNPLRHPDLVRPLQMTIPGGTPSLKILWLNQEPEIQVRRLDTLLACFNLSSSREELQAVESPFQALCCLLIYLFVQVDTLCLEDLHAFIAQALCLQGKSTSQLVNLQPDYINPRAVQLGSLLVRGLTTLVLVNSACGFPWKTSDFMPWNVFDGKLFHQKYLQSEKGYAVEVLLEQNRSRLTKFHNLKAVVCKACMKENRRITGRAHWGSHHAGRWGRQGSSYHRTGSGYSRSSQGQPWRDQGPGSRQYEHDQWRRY
Sequence of UniProt Q6P4F2 (Q6P4F2 whole entry, looked up): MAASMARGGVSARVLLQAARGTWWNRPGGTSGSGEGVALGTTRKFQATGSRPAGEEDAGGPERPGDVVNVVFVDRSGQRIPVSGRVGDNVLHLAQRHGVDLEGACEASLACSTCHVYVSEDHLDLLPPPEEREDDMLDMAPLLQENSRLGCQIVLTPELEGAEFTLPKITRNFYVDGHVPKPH
Sequence of UniProt P02792 (P02792 whole entry, looked up): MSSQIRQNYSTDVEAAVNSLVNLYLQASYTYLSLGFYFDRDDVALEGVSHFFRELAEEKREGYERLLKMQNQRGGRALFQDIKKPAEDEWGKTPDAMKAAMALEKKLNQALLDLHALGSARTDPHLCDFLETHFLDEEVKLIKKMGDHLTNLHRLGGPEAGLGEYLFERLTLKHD

With DUS3L (UniProt Q96G46), the log2 fold change in assay [1] was 0.002; in the assay with vorinostat, -0.08; with silmitasertib it was 0.036; in assay [2], -0.007; in the assay with entospletinib it was 0.014.
Regarding FTL (UniProt P02792), the log2 fold change in assay [1] was -0.064; with vorinostat, 0.018; with silmitasertib it was 0.057; in assay [2] it was 0.011; with entospletinib, -0.151.
As for FHOD1 (UniProt Q9Y613), the log2 fold change in assay [1] is -0.018; with vorinostat, -0.47 (active); with silmitasertib, 0.008; in assay [2], -0.02; with entospletinib, -0.002.
For the target FDX2 (UniProt Q6P4F2), the log2 fold change in assay [1] was -0.03; with vorinostat, 0.195; with silmitasertib it was -0.069; in assay [2], -0.066; with entospletinib, 0.042.
As for GGT7 (UniProt Q9UJ14), the log2 fold change in assay [1] is -0.094; in the assay with vorinostat, 0.244 (active); in the assay with silmitasertib, -0.017; in assay [2] it was 0.015; with entospletinib, -0.056.
On to FOXJ3 (UniProt Q9UPW0), for which the log2 fold change in assay [1] is -0.016; with vorinostat it was -0.24 (active); with silmitasertib it was 0.114; in assay [2] it was 0.019; in the assay with entospletinib, 0.022.
As to FBLL1 (UniProt A6NHQ2), the log2 fold change was 0.006 in assay [1]; 0.094 with vorinostat; 0.034 in the assay with silmitasertib; -0.017 in assay [2]; -0.014 in the assay with entospletinib.
As to EXOC4 (UniProt Q96A65), the log2 fold change in assay [1] was 0.009; in the assay with vorinostat, -0.389 (active); with silmitasertib, 0.041; in assay [2], -0.022; with entospletinib, -0.006.
On to FAM120B (UniProt Q96EK7), for which the log2 fold change in assay [1] is -0.002; with vorinostat, -0.299 (active); with silmitasertib it was 0.041; in assay [2], -0.022; with entospletinib, -0.001.
